# Test results as given in PubChem BioAssay AID1209 (Sanford-Burnham Center for Chemical Genomics, 2008).
# In all, about 190,000 compounds went through this assay and about 810 (0.43%) were called active. The entries come from a sample that favours actives as a whole. A number with no mark means an inactive call. No stated cut-off is given here; in the data, active means inhibition above about 50%; inactive means the rest.
# Biological target: Mannose-6-phosphate isomerase (Homo sapiens) (UniProt P34949)
# Sequence (P34949 whole entry, looked up): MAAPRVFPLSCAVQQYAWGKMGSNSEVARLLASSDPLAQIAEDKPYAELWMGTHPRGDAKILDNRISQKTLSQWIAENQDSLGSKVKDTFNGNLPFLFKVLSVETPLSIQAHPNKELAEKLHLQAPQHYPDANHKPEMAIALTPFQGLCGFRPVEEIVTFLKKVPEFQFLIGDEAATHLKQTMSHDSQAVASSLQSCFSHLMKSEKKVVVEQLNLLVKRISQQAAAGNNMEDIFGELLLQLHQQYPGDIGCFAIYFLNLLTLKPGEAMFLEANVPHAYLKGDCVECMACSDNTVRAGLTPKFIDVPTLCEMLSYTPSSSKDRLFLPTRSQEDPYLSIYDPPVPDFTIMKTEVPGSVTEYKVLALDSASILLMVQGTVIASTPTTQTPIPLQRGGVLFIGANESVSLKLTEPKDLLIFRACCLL
# Assay: MPI enzyme activity inhibition – biochemical, fluorescence intensity, coupled assay, primary screen (AID 1209);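 further: plate controls were DMSO vehicle for no effect and wells lacking substrate for full effect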
# Settings: purified PMI enzyme, at 20 µM, active compounds read high
row,SMILES,inhibition
1,c1ccc(CC2CCN(Cc3nc(-c4ccccc4)no3)CC2)cc1,16.3%
2,Cc1cccnc1NC(=O)C1CCN(S(=O)(=O)c2c(C)noc2/C=C/c2ccco2)CC1,50.7% (active)
3,NC(=O)c1c(-c2cccs2)csc1N,34.2%
4,Cc1cc(N2CCOCC2)ccc1/C=C1/SC(=O)NC1=O,-13.8%
5,Cc1cc2n(n1)SC(Nc1ccc(F)cc1)N2 (centres undefined),64.5% (active)
6,CCCCn1c(Cc2ccccc2)nnc1SCC(=O)Nc1cc(C)on1,50.8% (active)
7,CCC(=O)N1c2ccccc2NC2=C(C(=O)CC(C)(C)C2)C1c1cccnc1 (centres undefined),7.2%
8,COC(=O)c1cccc(NS(=O)(=O)c2ccc(NC(C)=O)cc2)c1C,-4.2%
9,Cc1ccc(NC(=S)N(CCCN2CCC(C)CC2)Cc2ccco2)cc1C,-3.2%
10,Cc1noc(C)c1C(=O)OCC(=O)NC(=O)NC12CC3CC(CC(C3)C1)C2,-2.2%
11,CCOC(=O)c1cc(-c2ccccc2)sc1NC(=O)c1cc(OC)c(OC)c(OC)c1,13%
12,COC(=O)[C@@H](N)Cc1ccc(O)cc1,2.6%
13,C=CCNc1ccc(F)c(F)c1N1CCCCCC1=O,4.8%
14,NC(N)=N/N=C/c1ccc(Br)cc1,-2.5%
15,COc1ccc(N2CCC(CNC(=O)Nc3ccc(Cl)cc3)C2)cc1 (centres undefined),37%
16,Cc1cc2nc[nH]c2cc1[N+](=O)[O-],4%
17,Cc1nc(C)c(C(=O)NNC(=O)c2ccc(Br)cc2)s1,6.9%
18,Cc1ccc2c(c1)cc(CN(Cc1ccco1)S(=O)(=O)c1ccccc1)c1nnnn12,72.3% (active)
19,Cc1ccccc1NC(=O)C1c2cccc[n+]2CC(=O)N1Cc1ccc2c(c1)OCO2 (centres undefined),-17.8%
20,Cc1nccn1CC(=O)N/N=C/c1ccc(O)c(O)c1,64.4% (active)
21,O=C(Cc1ccc(Nc2nc(=S)[nH]c3ccccc23)cc1)NC1CCCCC1,-5.3%
22,Cc1cc(C)n(-c2nc3ccccc3n3cnnc23)n1,-2.9%
23,CCOc1cc(/C=C2\C(=O)N(Cc3ccco3)C(C)=C2C(=O)OC)ccc1O,27.7%
24,CCOC(=O)c1sc(NC(=O)CSc2nnnn2-c2ccccc2)c(C(=O)OCC)c1C,14.3%

row,SMILES,inhibition
1,COc1ccccc1C1=Nn2c(COc3ccccc3)nnc2SC1,67.8% (active)
2,CC(=O)SC(C[N+](=O)[O-])c1cn(C(C)=O)c2ccccc12 (centres undefined),63.1% (active)
3,CC1(C)NC(=O)N(CCOCCOc2ccccc2-c2ccccc2)C1=O,-2.9%
4,O=C(Nc1nc(-c2ccc(Oc3ccccc3)cc2)cs1)C1=COCCO1,19.1%
5,Cn1c(SCC(=O)NCC2CCCO2)nnc1-c1ccc(S(=O)(=O)N2CCCC2)cc1 (centres undefined),-1.5%
6,Cc1cccc(/C(N)=N/OC(=O)c2ccc(Br)o2)c1,12.6%
7,N#Cc1c(NCCCO)nc(NCc2ccccc2)c2c1CCN(Cc1ccccc1)C2,56.3% (active)
8,COc1ccc(OC)c(NC(=O)c2cc3c(=O)n4ccccc4nc3n2C)c1,-10.9%
9,COc1ccc(/C=N\NC(=O)c2cc(O)c(O)c(O)c2)cc1CN1CCN(c2ccc(F)cc2)CC1,58.1% (active)
10,Cc1cccc(NC(=O)N(C)Cc2cccs2)c1,0.5%
11,Cc1ccc(C(=O)CSc2n[nH]c(C)n2)cc1,48.5%
12,CCOCC(=O)Nc1nc2ccc(C)cc2s1,110% (active)
13,Nc1cc2nn(-c3ccccc3)nc2cc1Cl,69.4% (active)
14,C=CCOc1cccc(CNc2ccc3[nH]c(=O)[nH]c3c2)c1,17.8%
15,CC1CCc2c(sc(NC(=O)CCCn3cnc([N+](=O)[O-])n3)c2C(N)=O)C1 (centres undefined),1.2%
16,Cc1ccc(-n2nc3ccc(N)cc3n2)cc1,38.7%
17,Cc1cc(C)n2cc(CSc3ccccn3)nc2n1,-5.1%
18,COc1ccc(C(=O)OCC[N+]2(C)CCOCC2)cc1,-0.9%
19,Cc1nn(C)c(C)c1N1C(=O)c2cccc3c(Br)ccc(c23)C1=O,-0.5%
20,Cc1cc(N/N=C/c2ccc(Cl)cc2)nc(NCc2ccccc2)n1,21.7%
21,CCOc1cccc(CNc2ccc(O)cc2)c1OCc1ccc(Cl)cc1Cl,40.3%
22,O=C(Nc1ccc(S(=O)(=O)Nc2nccs2)cc1)c1cc(-c2ccccn2)nc2ccccc12,-1.4%
23,C=CCn1c(SCC(=O)NC2CCS(=O)(=O)C2)nc2sc(CC)cc2c1=O (centres undefined),-1.4%
24,Cc1cccc(CSc2nc3c(c(-c4cccs4)c2C#N)CN(C)CC3)c1,69.6% (active)

row,SMILES,inhibition
1,CNCCOc1ccccc1C(C)(C)C,5.9%
2,Cc1ccc(-c2cn3c(n2)SCC3)cc1,-3.8%
3,CCOC(=O)c1sc(/N=C/c2ccc(O)cc2O)cc1C,28.9%
4,COc1cc(CNC(C)(C)CO)cc(Br)c1OCc1ccc(Cl)cc1,5.6%
5,OCCNCc1cc(Br)ccc1OCc1ccc(Cl)cc1,10.8%
6,NS(=O)(=O)c1ccc(NC(=S)NNC(=O)c2cccs2)cc1,63.3% (active)
7,O=C(NCCc1c[nH]c2ccccc12)C(=O)NCC1OCCN1S(=O)(=O)c1ccc(Cl)cc1 (centres undefined),10%
8,C=CCn1c2[n+](c3ccccc3c1=O)CCCCC2,66.2% (active)
9,CC1CCC(NC(=O)Cn2ncc3ccccc32)CC1 (centres undefined),8.4%
10,CCc1c(C(C)S(=O)(=O)c2ccccc2)[nH]c(=O)n1CC (centres undefined),-38%
11,Cc1cc(C)nc(SCc2nnc(SCC(=O)Nc3cc(C(F)(F)F)ccc3Cl)o2)n1,3%
12,COc1cc(OC)cc(C(=O)NC(=S)Nc2cccnc2)c1,13.1%
13,Oc1cc(-c2ccccc2)c2ccccc2c1,82.6% (active)
14,C=CCSc1nc2sc3c(c2c(=O)n1CC=C)CCc1ccccc1-3,10.5%
15,CCCCn1c(NC(=O)c2ccco2)c(S(=O)(=O)c2ccc(C)cc2)c2nc3ccccc3nc21,50.9% (active)
16,O=C(NC1CC1)C1CCN(c2ncnc3c2sc2cccc(F)c23)CC1,7.9%
17,Cc1cc(C)c(S(=O)(=O)/N=C2/C=C(Sc3ncn[nH]3)C(=O)c3ccccc32)cc1C,98.1% (active)
18,FC(F)Oc1cccc(NC(=S)N2CCN(c3ccccn3)CC2)c1,65.6% (active)
19,COc1ccccc1NS(=O)(=O)c1cc(NC(=O)Nc2ccccc2)ccc1N1CCCCC1,14.8%
20,COc1cc(-c2nnco2)cc(OC)c1OC,15%
21,COc1ccc(/C=C(\C#N)C(=O)OCCNC(=O)c2ccncc2)cc1,67.7% (active)
22,Cc1c(NC(=O)c2ccc(C(C)(C)C)cc2)cccc1[N+](=O)[O-],7.4%
23,Cc1cc(OC(C)C(N)=O)nc(-c2ccccc2)n1 (centres undefined),-14.2%
24,Cc1ccc(-c2nnc(-c3ccccc3)c(-c3ccccc3)n2)cc1,8.3%

row,SMILES,inhibition
1,CCOC(=O)C1CCCN(C(=O)Cn2nc(Cc3cccnc3)c3ccccc3c2=O)C1 (centres undefined),5.7%
2,O=C(Nc1ccccc1NS(=O)(=O)c1ccc(F)cc1)C1CCCC1,-1.7%
3,Nc1nnc(SCCOc2ccccc2)s1,1.7%
4,COCC(C)NC(=O)NC1(C(F)(F)F)Oc2ccc(Cl)cc2O1 (centres undefined),22.8%
5,Cc1ccc(C2=[N+]([O-])C3(CCCCC/C3=N\NC(N)=O)N(O)C2(C)C)o1 (centres undefined),-4.7%
6,O=C(CSCC(=O)N1CCOCC1)Nc1ccccc1,-11.1%
7,COC(=O)[C@@H](NC(=O)N(C1CCCCC1)C1CCCCC1)C(C)C,-2.2%
8,CC(=O)Nc1ccc(NC(=O)COc2c(C)cc(Br)cc2C)cc1,13.2%
9,C=CCn1c(SCc2ccccc2)nnc1-c1cccnc1,1.3%
10,Cc1ccc(-n2nnnc2SCC(=O)N2CCc3ccccc3C2)cc1,-23.5%
11,Cc1cccc(N2C(=O)CC(SC(=Nc3ccccc3)Nc3ccccc3)C2=O)c1 (centres undefined),15.7%
12,CCOC(=O)c1sc(N(C)C(C)=O)nc1C,-2.3%
13,O=C(O)c1csc(Cc2ccccc2)n1,-2.4%
14,O=C(O)CSc1nnc(Cn2nnc3ccccc32)n1CCc1ccccc1,-12.5%
15,O=C1CCCC/C1=C/Nc1ccc2c(c1)OCO2,-14.5%
16,Cc1ccc(N2CCN(CC(O)COc3ccc([N+](=O)[O-])cc3)CC2)cc1 (centres undefined),-2%
17,CC(=O)CC(C)=NCCN=C(C)CC(C)=O,-3.7%
18,CC(C)(C)c1cc(CCC(=O)NN)cc(C(C)(C)C)c1O,-6.6%
19,O=C(CSC(=S)N1CCCC1)c1cc(Br)cc(Br)c1O,33.3%
20,O=C(CNS(=O)(=O)c1cccs1)Nc1ccc2c(c1)OCCO2,9.1%
21,CCOP(=O)(OCC)C(Nc1ccc(C)cc1)c1ccco1 (centres undefined),-14.5%
22,CC[n+]1ccccc1/C=C/c1ccc(N(C)C)cc1,26.1%
